Reference: PubChem BioAssay (NCI)
Compounds without any hit were thinned out: in the full panel of roughly 83,000, 20% have a hit.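 The test compound was applied at a single concentration to cells in 96-well plates for 48 hours, and percent growth was recorded.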 Active and inactive are the calls of the source. How the source made its calls: active means growth percent below 10; inactive means the rest.

These compounds were tested on T-47D breast (assay: NCI-60 one-dose screen, 48 h (100 = growth as untreated, 0 = no growth, -100 = all killed)). Details: 10 µM unless noted.
With `O=C(NNC(=O)N1c2ccccc2C=Cc2ccccc21)c1ccc2ccccc2c1` the growth was 87.4% (inactive). For `CCOC(=O)C1C(=O)C=C(c2ccc(OC)cc2)CC1c1sc(N(C)Cc2ccccc2)nc1Cl` (stereo unspecified), the growth was 64.2% (inactive). In the case of `CCc1cnc(=S)n(-c2ccccc2)c1`, the growth is reported as 112% (inactive). In the case of `CCN(CC)c1ccc2[nH]c3c(C(N)=O)cc(=O)c(=O)c=3oc2c1`, the growth is reported as -0.924% (active). For `CC1(C)C(=O)/C(=C\c2ccc(C(F)(F)F)cc2)C[C@]2(C)[C@H]3CC[C@@H]4[C@H]5[C@H](C(=O)/C=C/c6ccc(C(F)(F)F)cc6)CC[C@]5(CO)CC[C@@]4(C)[C@]3(C)CC[C@@H]12`, the growth was 76% (inactive). For `O=[N+]([O-])c1ccc(Sc2ncccn2)c([N+](=O)[O-])c1`, the growth was 41.1% (inactive). With `CC(C)(C)OC(=O)NC(CSCc1ccccc1)C(=O)ON1C(=O)CCC1=O` (stereo unspecified) the growth was 93.9% (inactive). In the case of `C/C(=C\c1ccc(OCC(=O)O)c(Cl)c1Cl)[N+](=O)[O-]`, the growth is reported as 100% (inactive). With `CC(C)(C)n1cc(-c2ccnc(NCCCNS(=O)(=O)c3ccc(C(F)(F)F)cc3)c2)c(-c2cccc(O)c2)n1` the growth was 31.3% (inactive). For `CC(C)(C)n1cc(-c2ccnc(NCCCNS(=O)(=O)c3ccc(Br)cc3)c2)c(-c2cccc(O)c2)n1`, the growth was 29.9% (inactive). `O=C([O][Sn]([O]C(=O)c1ccccn1)([c]1ccccc1)[c]1ccccc1)c1ccccn1` was tested, and the growth was -14.9% (active). In the case of `CC(C)(C)N1CCC1C(N)=O` (stereo unspecified), the growth is reported as 99.5% (inactive). In the case of `CC(C)(C)n1cc(-c2ccnc(NCCCNS(=O)(=O)c3ccc(Cl)cc3)c2)c(-c2cccc(O)c2)n1`, the growth is reported as 5.38% (active). For `O=C(Nc1ccc(NCCN2CCOCC2)nc1)c1ccc([N+](=O)[O-])cc1`, the growth was 107% (inactive). `COc1cc(-c2ncn(/C=C\C(=O)OC(C)C)n2)cc(C(F)(F)F)c1` was tested, and the growth was 16.3% (inactive). For `O=C(NNC(=O)N1c2ccccc2C=Cc2ccccc21)c1ccccc1`, the growth was 102% (inactive). In the case of `CC(C)(C)n1cc(-c2ccnc(NCCNS(=O)(=O)c3ccc(Cl)cc3)c2)c(-c2cccc(O)c2)n1`, the growth is reported as 38% (inactive). For `Clc1ccccc1-c1nc2ccccc2[nH]1`, the growth was 89.3% (inactive). With `CC(C)(C)n1cc(-c2ccnc(NCCNS(=O)(=O)c3ccc(C(F)(F)F)cc3)c2)c(-c2cccc(O)c2)n1` the growth was 32.1% (inactive). For `COc1ccncc1S(=O)(=O)NC(=O)Nc1ccc(Cl)c(Cl)c1`, the growth was 78.1% (inactive). In the case of `COc1ccc(-c2nc(/C=N/Nc3cc(C)nc4ccc(Cl)cc34)c(C)o2)cc1`, the growth is reported as -38% (active). In the case of `COc1ccc(C(=O)N2NC(=O)/C(=C/c3ccccc3F)N=C2c2ccccc2)cc1`, the growth is reported as 97.2% (inactive). For `COc1cccc(/C=C2\Oc3cc(OCCCN4CCCC4)ccc3C2=O)c1OC`, the growth was 97.2% (inactive). With `O=C1C(Cl)=C(Nc2ccccn2)C(=O)c2ccccc21` the growth was 33.6% (inactive). `Cc1ccc2[nH]c(=O)c3c(c2c1)Oc1ncn2nc(-c4ccco4)nc2c1C3c1ccc(Cl)cc1` (stereo unspecified) was tested, and the growth was 89.4% (inactive). In the case of `COc1ccc(C2CC(c3ccc(OC)cc3OC)=NN2c2ccc(S(N)(=O)=O)cc2)cc1` (stereo unspecified), the growth is reported as 63.9% (inactive). With `c1ccc(-c2nnc(-c3ccccn3)s2)nc1` the growth was 33.9% (inactive). In the case of `Clc1cc2c(nn1)Nc1ccccc1S2`, the growth is reported as 85% (inactive). `COc1cc(/C=N\NC(=O)CN2CCN(c3cc4c(cc3F)c(=O)c(C(=O)N/N=C/c3cc(OC)c(OC)c(OC)c3)cn4C3CC3)CC2)cc(OC)c1OC` was tested, and the growth was -12.3% (active). `NC1=C(/C(N)=N/O)C(c2ccccc2)c2ccc3ccccc3c2O1` (stereo unspecified) was tested, and the growth was 54.5% (inactive). With `OCc1ncc(-c2ccccc2)s1` the growth was 89.8% (inactive).
